# In the supplement of paper PMC11732987, “Enantioselective OTUD7B fragment discovery through chemoproteomics screening and high-throughput optimisation” (Communications Chemistry, 2025):
# A number with no mark means an inactive call.
# Experiments:
# Assay in all cases: log2 ratio of Biotin-Ahx-Ub-VS probe labelling (fragment/DMSO); higher = less target engagement (more negative = stronger competition), active = hit call of the paper (q ≤ 0.05, log2 ratio ≤ -1)
# Conditions in all cases: compound concentration: 200 uM; treatment time: 3 h
# OTUD6B = biological target: T1, OTUD6B (UniProt Q8N6M0)
# T1 sequence (whole entry): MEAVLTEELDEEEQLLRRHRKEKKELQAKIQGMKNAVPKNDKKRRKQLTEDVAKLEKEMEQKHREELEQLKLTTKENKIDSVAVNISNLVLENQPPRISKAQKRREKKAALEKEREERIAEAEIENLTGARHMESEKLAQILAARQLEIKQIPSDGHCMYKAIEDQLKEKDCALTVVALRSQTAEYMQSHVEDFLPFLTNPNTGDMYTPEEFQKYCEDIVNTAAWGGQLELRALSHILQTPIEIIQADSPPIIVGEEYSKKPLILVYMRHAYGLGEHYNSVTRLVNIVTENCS
# How it was run: (§1)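 Using Biotin-Ahx-Ub-VS at 0.5 µM final for 1 h, DUBs were labelled in HEK293T lysate (495 µg per sample) that had first been treated in triplicate with fragment at 200 µM or vehicle for 3 h. NeutrAvidin enrichment, LysC and trypsin digestion and diaPASEF LC-MS/MS followed. Spectronaut label-free quantities were global-median-normalised. Values are average log2 fragment/vehicle ratios by unpaired t-test, using proteins with ≥2 unique peptides.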
# OTUD7B = biological target: T2, OTUD7B (UniProt Q6GQQ9)
# T2 sequence (whole entry): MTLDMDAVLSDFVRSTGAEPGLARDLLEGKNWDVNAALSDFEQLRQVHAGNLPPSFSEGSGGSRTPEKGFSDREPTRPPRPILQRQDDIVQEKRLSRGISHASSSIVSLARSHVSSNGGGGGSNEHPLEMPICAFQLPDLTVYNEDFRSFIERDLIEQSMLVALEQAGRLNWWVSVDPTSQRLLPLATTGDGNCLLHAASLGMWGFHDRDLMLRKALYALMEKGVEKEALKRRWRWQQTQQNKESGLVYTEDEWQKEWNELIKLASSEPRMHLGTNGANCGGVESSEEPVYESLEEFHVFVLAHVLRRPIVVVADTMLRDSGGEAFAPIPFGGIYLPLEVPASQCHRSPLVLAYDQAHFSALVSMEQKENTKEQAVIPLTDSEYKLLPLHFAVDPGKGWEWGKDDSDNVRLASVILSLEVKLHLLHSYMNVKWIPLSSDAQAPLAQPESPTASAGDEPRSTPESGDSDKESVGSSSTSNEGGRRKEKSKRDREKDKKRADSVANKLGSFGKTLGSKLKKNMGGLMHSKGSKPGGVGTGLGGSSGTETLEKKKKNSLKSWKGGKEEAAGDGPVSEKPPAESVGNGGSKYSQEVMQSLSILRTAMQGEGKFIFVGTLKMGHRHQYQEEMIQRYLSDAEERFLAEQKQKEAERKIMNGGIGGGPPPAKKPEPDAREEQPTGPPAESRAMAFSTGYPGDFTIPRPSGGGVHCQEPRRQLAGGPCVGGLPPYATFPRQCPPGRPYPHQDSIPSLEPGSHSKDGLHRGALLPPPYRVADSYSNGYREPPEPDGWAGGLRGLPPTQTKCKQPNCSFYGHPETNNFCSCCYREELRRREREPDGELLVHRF
# How it was run: as §1
# PRPF8 = PRPF8 (UniProt Q6P2Q9)
# How it was run: as §1
# PSMD7 = biological target: T3, PSMD7 (UniProt P51665)
# T3 sequence (whole entry): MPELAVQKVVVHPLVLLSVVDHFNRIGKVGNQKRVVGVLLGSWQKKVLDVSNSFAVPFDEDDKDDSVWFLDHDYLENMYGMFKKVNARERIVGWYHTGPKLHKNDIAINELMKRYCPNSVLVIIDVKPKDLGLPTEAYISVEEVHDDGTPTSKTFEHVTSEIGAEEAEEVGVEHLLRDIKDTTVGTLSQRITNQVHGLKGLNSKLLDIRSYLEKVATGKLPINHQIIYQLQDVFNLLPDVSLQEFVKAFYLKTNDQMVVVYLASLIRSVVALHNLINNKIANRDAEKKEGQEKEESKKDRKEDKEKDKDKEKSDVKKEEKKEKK
# How it was run: as §1
# UCHL1 = UCHL1 (UniProt P09936)
# How it was run: as §1
# UCHL3 = biological target: T4, UCHL3 (UniProt P15374)
# T4 sequence (whole entry): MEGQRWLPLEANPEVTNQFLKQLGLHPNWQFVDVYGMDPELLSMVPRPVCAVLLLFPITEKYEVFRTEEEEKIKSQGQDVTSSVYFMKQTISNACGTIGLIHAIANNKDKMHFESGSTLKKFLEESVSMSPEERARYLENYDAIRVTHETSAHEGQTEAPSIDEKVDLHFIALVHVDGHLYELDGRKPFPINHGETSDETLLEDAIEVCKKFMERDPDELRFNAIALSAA
# How it was run: as §1
# UCHL5 = biological target: T5, UCHL5 (UniProt Q9Y5K5)
# T5 sequence (whole entry): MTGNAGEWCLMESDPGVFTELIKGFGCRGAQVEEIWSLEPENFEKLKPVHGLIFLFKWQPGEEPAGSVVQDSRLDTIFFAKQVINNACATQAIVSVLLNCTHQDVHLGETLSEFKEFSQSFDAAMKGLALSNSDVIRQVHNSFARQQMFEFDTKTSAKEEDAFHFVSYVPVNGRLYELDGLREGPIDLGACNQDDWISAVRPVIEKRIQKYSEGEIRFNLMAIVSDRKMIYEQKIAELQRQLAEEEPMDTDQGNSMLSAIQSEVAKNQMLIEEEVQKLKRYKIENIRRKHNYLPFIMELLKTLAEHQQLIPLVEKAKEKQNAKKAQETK
# How it was run: as §1
# USP10 = USP10 (UniProt Q14694)
# How it was run: as §1
# USP15 = biological target: T6, USP15 (UniProt Q9Y4E8)
# T6 sequence (whole entry): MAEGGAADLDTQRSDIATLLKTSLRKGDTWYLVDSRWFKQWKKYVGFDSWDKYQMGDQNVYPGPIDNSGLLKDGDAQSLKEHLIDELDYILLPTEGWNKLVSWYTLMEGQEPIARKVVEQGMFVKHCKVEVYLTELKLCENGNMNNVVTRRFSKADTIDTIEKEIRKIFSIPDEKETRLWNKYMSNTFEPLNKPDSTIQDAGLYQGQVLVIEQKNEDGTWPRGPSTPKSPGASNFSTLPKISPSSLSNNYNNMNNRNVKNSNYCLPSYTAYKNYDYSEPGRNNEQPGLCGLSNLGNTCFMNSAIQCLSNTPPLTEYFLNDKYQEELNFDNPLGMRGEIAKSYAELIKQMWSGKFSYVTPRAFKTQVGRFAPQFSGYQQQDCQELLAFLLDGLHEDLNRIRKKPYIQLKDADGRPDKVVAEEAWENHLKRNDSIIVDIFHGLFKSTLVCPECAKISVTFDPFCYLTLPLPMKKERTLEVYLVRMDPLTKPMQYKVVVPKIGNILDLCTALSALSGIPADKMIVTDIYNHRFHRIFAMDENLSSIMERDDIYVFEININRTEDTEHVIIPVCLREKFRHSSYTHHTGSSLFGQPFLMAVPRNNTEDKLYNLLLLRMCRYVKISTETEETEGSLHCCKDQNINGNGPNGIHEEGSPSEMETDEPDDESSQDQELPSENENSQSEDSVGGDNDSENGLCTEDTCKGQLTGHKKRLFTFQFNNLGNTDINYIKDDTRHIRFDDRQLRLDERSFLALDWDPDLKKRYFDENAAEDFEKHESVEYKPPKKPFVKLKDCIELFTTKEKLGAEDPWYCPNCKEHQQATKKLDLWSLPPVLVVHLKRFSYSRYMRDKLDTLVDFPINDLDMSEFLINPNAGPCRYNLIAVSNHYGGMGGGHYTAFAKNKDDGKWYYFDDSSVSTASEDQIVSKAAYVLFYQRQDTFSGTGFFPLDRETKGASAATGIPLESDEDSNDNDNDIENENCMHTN
# How it was run: as §1
# USP16 = USP16 (UniProt Q9Y5T5)
# How it was run: as §1
# USP10, sequence (Q14694 whole entry): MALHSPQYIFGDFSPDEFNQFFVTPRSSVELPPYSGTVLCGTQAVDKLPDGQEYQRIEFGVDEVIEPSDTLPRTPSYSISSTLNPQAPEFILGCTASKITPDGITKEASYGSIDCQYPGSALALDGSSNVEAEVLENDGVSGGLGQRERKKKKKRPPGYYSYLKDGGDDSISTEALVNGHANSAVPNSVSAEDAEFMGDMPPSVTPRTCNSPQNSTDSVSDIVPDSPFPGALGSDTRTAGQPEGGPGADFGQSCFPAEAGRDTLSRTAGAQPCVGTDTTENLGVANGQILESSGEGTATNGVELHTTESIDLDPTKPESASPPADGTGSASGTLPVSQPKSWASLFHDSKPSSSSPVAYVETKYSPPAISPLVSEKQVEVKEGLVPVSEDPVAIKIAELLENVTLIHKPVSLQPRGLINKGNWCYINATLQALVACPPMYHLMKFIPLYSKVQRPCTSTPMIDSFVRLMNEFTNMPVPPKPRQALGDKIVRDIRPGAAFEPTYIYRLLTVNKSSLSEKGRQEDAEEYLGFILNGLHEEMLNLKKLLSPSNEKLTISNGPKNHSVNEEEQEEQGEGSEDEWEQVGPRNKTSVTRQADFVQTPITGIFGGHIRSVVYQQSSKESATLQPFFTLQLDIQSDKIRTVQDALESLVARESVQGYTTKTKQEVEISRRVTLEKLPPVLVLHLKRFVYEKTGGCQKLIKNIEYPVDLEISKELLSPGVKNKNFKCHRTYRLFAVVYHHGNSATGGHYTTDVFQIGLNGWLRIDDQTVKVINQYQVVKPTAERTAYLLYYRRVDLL
# UCHL1, sequence (P09936 whole entry, looked up): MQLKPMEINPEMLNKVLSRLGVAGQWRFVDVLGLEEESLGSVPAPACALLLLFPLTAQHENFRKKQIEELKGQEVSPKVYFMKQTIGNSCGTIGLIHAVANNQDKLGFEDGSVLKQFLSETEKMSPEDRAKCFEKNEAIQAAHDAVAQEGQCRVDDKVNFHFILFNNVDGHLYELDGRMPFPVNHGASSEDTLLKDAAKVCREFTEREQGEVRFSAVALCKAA
# USP16, sequence (Q9Y5T5 whole entry, looked up): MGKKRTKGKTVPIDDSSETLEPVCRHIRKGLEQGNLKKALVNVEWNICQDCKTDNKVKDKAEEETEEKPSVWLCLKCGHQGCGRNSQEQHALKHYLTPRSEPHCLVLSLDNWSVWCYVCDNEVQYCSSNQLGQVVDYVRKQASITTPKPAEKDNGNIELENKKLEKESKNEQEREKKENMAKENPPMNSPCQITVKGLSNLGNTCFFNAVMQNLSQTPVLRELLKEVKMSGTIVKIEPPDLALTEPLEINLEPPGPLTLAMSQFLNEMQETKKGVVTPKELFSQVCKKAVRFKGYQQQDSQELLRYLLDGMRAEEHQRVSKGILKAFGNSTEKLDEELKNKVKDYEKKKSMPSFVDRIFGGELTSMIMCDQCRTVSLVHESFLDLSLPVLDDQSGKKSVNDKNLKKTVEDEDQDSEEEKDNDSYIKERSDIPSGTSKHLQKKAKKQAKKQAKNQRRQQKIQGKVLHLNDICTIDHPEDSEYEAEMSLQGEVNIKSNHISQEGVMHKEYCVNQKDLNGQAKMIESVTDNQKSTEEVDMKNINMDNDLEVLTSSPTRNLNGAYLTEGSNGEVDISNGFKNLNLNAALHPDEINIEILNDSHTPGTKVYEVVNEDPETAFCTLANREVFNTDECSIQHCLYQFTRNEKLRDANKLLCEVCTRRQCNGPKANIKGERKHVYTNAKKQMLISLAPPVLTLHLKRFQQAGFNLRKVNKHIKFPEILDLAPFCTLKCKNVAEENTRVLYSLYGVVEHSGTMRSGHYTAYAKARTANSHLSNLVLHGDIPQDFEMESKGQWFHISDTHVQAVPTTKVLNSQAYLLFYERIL
compound,measurement,setting,value
Cl.O=C(CN1CCN(C(=O)CCl)CC1)Nc1ccc(F)cc1,log2 ratio of Biotin-Ahx-Ub-VS probe labelling,OTUD6B,0.226
same,log2 ratio of Biotin-Ahx-Ub-VS probe labelling,OTUD7B,0.0571
same,log2 ratio of Biotin-Ahx-Ub-VS probe labelling,PRPF8,0.0678
same,log2 ratio of Biotin-Ahx-Ub-VS probe labelling,PSMD7,0.149
same,log2 ratio of Biotin-Ahx-Ub-VS probe labelling,UCHL1,-1.2 (active)
same,log2 ratio of Biotin-Ahx-Ub-VS probe labelling,UCHL3,0.501
same,log2 ratio of Biotin-Ahx-Ub-VS probe labelling,UCHL5,-0.0699
same,log2 ratio of Biotin-Ahx-Ub-VS probe labelling,USP10,-0.0791
same,log2 ratio of Biotin-Ahx-Ub-VS probe labelling,USP15,-0.113
same,log2 ratio of Biotin-Ahx-Ub-VS probe labelling,USP16,0.138
